Data: article PMC7819943, “Rice protein-binding microarrays: a tool to detect cis-acting elements near promoter regions in rice”
In all, about 35,000 sequences were measured (“fluorescence intensity (a.u.)”: median about 10,000, highest 2% from about 52,000 on). The full list was thinned out, with the highest values kept by preference.

target: T1, OsWOX13 (Oryza sativa, UniProt Q5QMM3 1-267); assay: protein-binding microarray (RPBM); PBS, 2% BSA, 51.3 ng/ul salmon testes DNA, 50 uM zinc acetate, 200 nM TF, 25 C, 1 h; high values mean tight binding; details: protein: recombinant; tags: N-terminal polyhistidine and DsRed monomer fusion (pET32a); label: CyDye5-dUTP incorporated in the synthesized complementary strand; 3' TTTTT single-stranded linker to array surface; dsDNA, one strand shown
T1 sequence: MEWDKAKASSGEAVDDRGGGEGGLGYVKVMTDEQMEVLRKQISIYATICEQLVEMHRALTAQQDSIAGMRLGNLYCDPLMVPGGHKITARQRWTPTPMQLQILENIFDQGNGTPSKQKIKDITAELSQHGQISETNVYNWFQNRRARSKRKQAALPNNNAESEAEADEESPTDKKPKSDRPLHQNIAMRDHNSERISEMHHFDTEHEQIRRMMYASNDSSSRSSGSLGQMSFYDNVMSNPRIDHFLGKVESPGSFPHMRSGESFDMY
In short: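 Transcription factors were made in E. coli BL21-CodonPlus as N-terminal fusions to a polyhistidine tag and DsRed, then purified on Ni–NTA. After primer extension with Cy5-dUTP and blocking with 2% BSA, a custom Agilent array was exposed for 1 h at 25 °C to 200 nM protein in PBS, 2% BSA, salmon testes DNA and 50 µM zinc acetate. Washed arrays were scanned on an Axon 4000B, and the binding signal is per-feature fluorescence intensity in arbitrary units.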

Sequence	binding signal
GTCATCATTGATTGATATGATTTTGTATGTGTGAGCAATGCGGAGTCACCTAGTGCAG	59400 fluorescence intensity (a.u.)
TGGGGTATCTAGTCAATCATACAATATTTTGTTTTGCTAACGGAGTCACCTAGTGCAG	7400 fluorescence intensity (a.u.)
GTGTATCATCTAGGTCCTAAATTGACACATCCCCTCTAGGCGGAGTCACCTAGTGCAG	10100 fluorescence intensity (a.u.)
GGAGTGCAAATTAGTCCGGATTTTACTGAATATTGATAACCGGAGTCACCTAGTGCAG	3300 fluorescence intensity (a.u.)
ACCAGGAAGTCATAAATTAATGGATCGAATATGACCTGCTCGGAGTCACCTAGTGCAG	3160 fluorescence intensity (a.u.)
ACATTAATGATTAGAGACTATATTGTCTCTAACTGTTGTACGGAGTCACCTAGTGCAG	39900 fluorescence intensity (a.u.)
GCCTAATTGCTTAATTAGCAGCCAACGGATTCGATTGATCCGGAGTCACCTAGTGCAG	53900 fluorescence intensity (a.u.)
ACTAAATTGGGTTGGGGTGCCTCCTCCTTCCTTTCTTTCTCGGAGTCACCTAGTGCAG	21000 fluorescence intensity (a.u.)
TCAATTGATTATTACTGCCGCTTACTGTCTCCTCTACTGCCGGAGTCACCTAGTGCAG	53300 fluorescence intensity (a.u.)
ATTGCTGATTGTCTGTTCTTTTACTTGACATAACCTGAATCGGAGTCACCTAGTGCAG	30100 fluorescence intensity (a.u.)
CTAAATTGAATCTATCCACTTTGCCTCCTAAACTCACCCCCGGAGTCACCTAGTGCAG	54600 fluorescence intensity (a.u.)
AGATAGATAGATAGATAGATAGATAGATAGATAGATAGATCGGAGTCACCTAGTGCAG	55700 fluorescence intensity (a.u.)
GTTTGGATTGATTATTGGGACAGTGAAATTGACCATTTGACGGAGTCACCTAGTGCAG	39600 fluorescence intensity (a.u.)
ACAGATTAATTAGGCTTAATATATTCATATCGCAGTTTACCGGAGTCACCTAGTGCAG	50500 fluorescence intensity (a.u.)
TAAATTAATTAATTAGGTATAAATGTAATTAAGCACATCGCGGAGTCACCTAGTGCAG	55000 fluorescence intensity (a.u.)
ACGTTTAATTACGGGAAACCGGCTAAAACCCACCACACATCGGAGTCACCTAGTGCAG	6640 fluorescence intensity (a.u.)
AGTTAACATGATTTATGATAATTTTAATGTAAATGGTATACGGAGTCACCTAGTGCAG	16700 fluorescence intensity (a.u.)
GCCTAATTAATCCGTCATTAGCAAATGTTTATTGTAGCACCGGAGTCACCTAGTGCAG	38200 fluorescence intensity (a.u.)
GGTAATATTTTGATTAAATTTGACTAAATTTTGTTTAAAACGGAGTCACCTAGTGCAG	11800 fluorescence intensity (a.u.)
ATTTTCTCAATTTATCTCACTCATATAAACTCCAAATTGGCGGAGTCACCTAGTGCAG	6170 fluorescence intensity (a.u.)
GATATATGATTGACTCAAGTCTTATTGATAAACTTGGTCCCGGAGTCACCTAGTGCAG	57500 fluorescence intensity (a.u.)
AAAATTATGGATTGGATGATTAATCACTGATAGGTAGTACCGGAGTCACCTAGTGCAG	56900 fluorescence intensity (a.u.)
GTTATGTAATTAAAACGTTGTTTTCTTCTAATATATTGTCCGGAGTCACCTAGTGCAG	7150 fluorescence intensity (a.u.)
ACAAATTGCCAACTCATGAAAGTGATCGATGATGGGCTTACGGAGTCACCTAGTGCAG	15700 fluorescence intensity (a.u.)
AAGCTGAAATTTGTTAGAGTAATAGTTGACACCATTACCACGGAGTCACCTAGTGCAG	3160 fluorescence intensity (a.u.)

Sequence	binding signal
AGATAATTTGTGATTGATGTCATAGTAGTAGAGAAAACCACGGAGTCACCTAGTGCAG	46800 fluorescence intensity (a.u.)
TAAATTTGATTCCATTTCCGTTGCCTGTTCATTTCGTCGACGGAGTCACCTAGTGCAG	6090 fluorescence intensity (a.u.)
TTTCCATTAATAAATTGAAACATATTGAACTAGATCGTTCCGGAGTCACCTAGTGCAG	15600 fluorescence intensity (a.u.)
ACTTGTTGAAAATTGATTGCTTTGTTGTTGTAGTGTTTACCGGAGTCACCTAGTGCAG	23600 fluorescence intensity (a.u.)
CTTAATTAACACTCGTAAGATTGACAAATAGTTGAATATCCGGAGTCACCTAGTGCAG	60300 fluorescence intensity (a.u.)
GCTTACAATTAATGATTACCTTTTCATAAAGATTATTATTCGGAGTCACCTAGTGCAG	12400 fluorescence intensity (a.u.)
TTTAAATTTTAATGATCGGTGATTTTGTGCAGGGAAAACGCGGAGTCACCTAGTGCAG	24200 fluorescence intensity (a.u.)
GGTATTACTGACTGGATTACCATGTGTGCGTCACATCGGACGGAGTCACCTAGTGCAG	6490 fluorescence intensity (a.u.)
GGGGATTAATGGATTATAATGTGTCTTATAACTAAAAGGACGGAGTCACCTAGTGCAG	15100 fluorescence intensity (a.u.)
CTTAAATTGATTTATTTTGGAACGGAGAGAGTAATATGCACGGAGTCACCTAGTGCAG	53500 fluorescence intensity (a.u.)
GTGACAAACTGACAACAGGTTGTTTAGTTTTCCATGATTACGGAGTCACCTAGTGCAG	4530 fluorescence intensity (a.u.)
TGTGTTAAACTATATAATTTTCTCTAAAACATAATGGTACCGGAGTCACCTAGTGCAG	3720 fluorescence intensity (a.u.)
AATCTTGGCAAATTTCCTTAATTTGAACCTACGTGTTAAACGGAGTCACCTAGTGCAG	5550 fluorescence intensity (a.u.)
CACTGCAAATTAGATCTATATATAGTGAAACATTGTGAGACGGAGTCACCTAGTGCAG	6780 fluorescence intensity (a.u.)
TTGCTTTAACTAGCTGCTTAATTATATGTTCTTTGTATTTCGGAGTCACCTAGTGCAG	5230 fluorescence intensity (a.u.)
GGCAGCAAGACCAATTTTAATTGAAGACCACGGAAGGAGCCGGAGTCACCTAGTGCAG	3450 fluorescence intensity (a.u.)
TGGAATTGATTATGATGCTGTTTCCTTCATGGGAGCTCTACGGAGTCACCTAGTGCAG	31900 fluorescence intensity (a.u.)
TGGTGATAATGTCATTCTGTTATTACAGAGGTCAACGTGTCGGAGTCACCTAGTGCAG	3410 fluorescence intensity (a.u.)
AGCAATGCAACGATTATTAATTTAATTTGCACATGTATTGCGGAGTCACCTAGTGCAG	5900 fluorescence intensity (a.u.)
TGGAATTCATCTAATTATATCATTTTCCTCCATACTAGCTCGGAGTCACCTAGTGCAG	3430 fluorescence intensity (a.u.)
TATGTTCTTGATTTGTCCTGTTACATTGCTGACATATGTGCGGAGTCACCTAGTGCAG	8650 fluorescence intensity (a.u.)
AATTGACAAAGATGAAACACATGTGGACTGGACTACTCGACGGAGTCACCTAGTGCAG	3660 fluorescence intensity (a.u.)
ATAAAATGTAAATTATGCTTAAAATGCTTTTAGTGATAAACGGAGTCACCTAGTGCAG	4750 fluorescence intensity (a.u.)
TCCTTTATTATCTGTAATTGTAAAATCTTCAGATGAACACCGGAGTCACCTAGTGCAG	6210 fluorescence intensity (a.u.)
GATAATAGATAATAGATAGATTGAAGATTAGGAAAGGGAACGGAGTCACCTAGTGCAG	54800 fluorescence intensity (a.u.)
